From the supplement of paper PMC6555819

Tests used:
Assay in all cases: PBM binding z-score (relative to random genomic background probes); higher = stronger binding; sequences stand for … in GC…GCGATTGACAGCGTAGAATGAAGG
[1] = test system: FXR:RXRa (NR concentration 270 nM, RXRa partner concentration 90 nM)
Method in brief: (§1)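 Scanned fluorescence from custom Agilent 4×180K protein-binding microarrays was regression-normalized. Binding z-scores use random background probes as reference. Ligand-free nuclear receptor dimers were incubated on the arrays for 1 h and detected with antibodies against each partner (one per run).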

[2] = test system: LXRa:RXRa (NR concentration 270 nM, RXRa partner concentration 90 nM)
Method in brief: as §1

[3] = test system: LXRa homodimer (NR concentration 270 nM)
Method in brief: as §1

[4] = test system: LXRb:RXRa (NR concentration 270 nM, RXRa partner concentration 90 nM)
Method in brief: as §1

[5] = test system: LXRb homodimer (NR concentration 270 nM)
Method in brief: as §1

[6] = test system: PPARa:RXRa (NR concentration 270 nM, RXRa partner concentration 90 nM)
Method in brief: as §1

[7] = test system: PPARg:RXRa (NR concentration 180 nM, RXRa partner concentration 90 nM)
Method in brief: as §1

[8] = test system: PPARg:RXRa 270nM:90nM, anti-RXR (NR concentration 270 nM, RXRa partner concentration 90 nM)
Method in brief: as §1

[9] = test system: PPARg:RXRa 30nM:10nM, anti-RXR (NR concentration 30 nM, RXRa partner concentration 10 nM)
Method in brief: as §1

[10] = test system: PPARg:RXRa 90nM:30nM, anti-RXR (NR concentration 90 nM, RXRa partner concentration 30 nM)
Method in brief: as §1

[11] = test system: PPARg:RXRa DBDmut IVT, anti-RXR (DBD mutation: RXRa K156A/R161A, NR concentration 270 nM, RXRa partner concentration 90 nM)
Method in brief: as §1

[12] = test system: PPARg:RXRa IVT, anti-PPARg (NR concentration 270 nM, RXRa partner concentration 90 nM)
Method in brief: as §1

[13] = test system: PPARg DBDmut:RXRa IVT, anti-PPARg (DBD mutation: PPARg1 K132A/R137A, NR concentration 270 nM, RXRa partner concentration 90 nM)
Method in brief: as §1

[14] = test system: PPARg DBDmut IVT, anti-PPARg (DBD mutation: PPARg1 K132A/R137A, NR concentration 270 nM)
Method in brief: as §1

[15] = test system: PPARg homodimer (NR concentration 180 nM)
Method in brief: as §1

[16] = test system: PXR:RXRa (NR concentration 270 nM, RXRa partner concentration 90 nM)
Method in brief: as §1

[17] = test system: PXR homodimer (NR concentration 270 nM)
Method in brief: as §1

[18] = test system: RARa:RXR (NR concentration 270 nM, RXRa partner concentration 90 nM)
Method in brief: as §1

[19] = test system: RARa homodimer (NR concentration 270 nM)
Method in brief: as §1

[20] = test system: RARb:RXRa (NR concentration 270 nM, RXRa partner concentration 90 nM)
Method in brief: as §1

Sequence	PBM binding z-score [1]	PBM binding z-score [2]	PBM binding z-score [3]	PBM binding z-score [4]	PBM binding z-score [5]	PBM binding z-score [6]	PBM binding z-score [7]	PBM binding z-score [8]	PBM binding z-score [9]	PBM binding z-score [10]	PBM binding z-score [11]	PBM binding z-score [12]	PBM binding z-score [13]	PBM binding z-score [14]	PBM binding z-score [15]	PBM binding z-score [16]	PBM binding z-score [17]	PBM binding z-score [18]	PBM binding z-score [19]	PBM binding z-score [20]
CGAACTGGGTCAGAACAGGACAGTGAAGGATGAT	0.455	0.381	-0.423	0.0427	-0.721	2.66	4.95	3.9	1.63	3.42	6.73	6.56	2.09	2.05	0.887	1.06	-0.389	1.31	0.0168	2.23
CCTGCTAGGTCAATGTTCAGCTAAAGCAGCTCGC	3.04	2.39	-0.0143	1.52	0.516	3	2.51	3.63	0.934	2.93	4.27	3.55	-0.21	-0.461	1.39	0.795	-0.474	1.54	-0.305	3.8
GTACCACGGTGAATAGGTCGTTGATGAGTAGGCG	-0.0112	-0.00221	-0.237	-0.365	-0.842	0.664	0.525	0.597	-0.227	0.557	-0.0107	0.889	-0.572	-0.695	0.25	0.0182	-0.47	0.233	-0.371	0.587
CCTACTGGGCCGAAAAGGTCATTGATGCCGATAA	3.42	4.38	2.91	3.93	0.134	4.47	1.7	3.34	0.611	2.39	0.922	2.21	-1.07	-1.05	1.68	4.56	1.74	4.84	0.458	3.77
TCATTTAGGTAAATGCTAGGTGAAAGTCCGATCT	0.568	0.673	0.0938	0.395	0.604	1.41	0.312	1.97	3.57	2.65	3.13	2.44	1.71	1.17	0.343	0.445	-0.0267	0.799	0.628	0.562
GCTGCTAGGTTAGGTTGGTCAGCTAACGGGTACG	-0.39	-0.356	-0.358	-0.526	-0.743	-0.376	-0.306	-0.464	-0.769	-0.625	1	0.292	-1.46	-0.928	-0.465	-0.364	-0.359	-0.327	-0.345	0.767
AGAATGCGGTTATTAAGATCAGGGAATTGCGGTC	-0.258	-0.138	-0.259	-0.43	-0.728	-0.484	0.0333	-0.202	-0.149	-0.182	-0.161	0.143	-0.136	-0.574	-0.18	-0.396	0.0419	-0.457	0.329	-0.0684
AGAATGAGGTGATTAAGATCAGGGAATTGCGGTC	-0.0476	-0.338	-0.29	-0.384	-0.427	0.785	0.618	0.415	-0.0538	0.0296	2.96	2.25	0.816	-0.56	-0.484	-0.0501	-0.416	0.0955	-0.457	0.268
TGAATCAGGTTATAAGATCAGGGAACGTTGCAAA	0.101	0.162	-0.396	0.0988	-0.425	0.709	0.475	0.863	0.155	0.477	0.57	1.03	1.01	0.775	2.15e-05	-0.146	-0.197	-0.101	0.428	0.25
GCTTACGAGTCAAAGGTTATAGCATGAATAGAAT	2.49	3	-0.0276	2.72	-0.261	4.52	5.72	6.18	4.17	6.28	-0.0786	1.3	0.924	-0.155	0.792	2.73	-0.0683	4.4	-0.195	1.78
TCATATAGGTAAACGGTGAAAGTCGGTGTGGTAA	0.188	0.878	0.118	0.712	-0.229	2.17	2.41	4.15	4.43	4.57	4.37	3.34	1.61	0.702	0.811	0.39	0.405	0.111	0.67	0.522
TCTTGTAGATCAGCAGGTAAAGAAAGCTGGCCAA	0.051	0.0639	-0.443	-0.119	-0.519	0.422	-0.331	0.955	2.5	1.69	1.27	0.386	-0.0476	-0.531	-0.175	-0.0594	-0.358	0.111	0.0298	-0.482
CCTAGCAGGCCAATCTGGGTTACTCAAGGCTTGA	0.0367	-0.0703	-0.681	-0.364	-1.09	1.18	0.194	0.0942	-1.01	-0.507	3.14	3.29	-0.813	-1.24	-0.705	-0.391	-0.895	-0.308	-0.89	0.268
AGAATGAGGTTATTAAGATCAGGGCATTGCGGTC	1.9	1.95	0.705	1.39	-0.0987	2.66	1.67	2.33	1	1.39	3.64	2.96	0.978	-0.0431	1.27	1.83	1.83	1.79	0.408	1.75
ATGTCTAGGTAAAGTTCAGTGAAAGATCGATAGA	1.21	1.74	1.26	1.15	0.816	2.56	3.51	4.55	2.43	4.25	1.29	2.46	1.14	1.13	1.69	2.12	1.98	1.13	1.09	2.84
GCTCGGAGGACAAGGTCAGAGCATTGTCCGTAGA	1.99	1.75	-0.445	1.15	-0.84	2.48	0.798	1.67	-0.55	0.636	-0.234	0.996	-1.46	-0.733	0.964	1.69	-0.0134	2.26	-0.974	3.38
GGAACGATGGCATTCGAGTTGATAGCATGGCGAT	-0.471	-0.604	-0.706	-0.979	-1.12	-0.689	0.643	-0.465	-0.325	-0.434	-0.377	-0.247	-0.636	-0.427	-0.633	-0.0726	-0.789	-0.647	-0.81	-0.501
ACAGACAGGTGATCAAGGTAACTCAGGCTATCAT	0.0446	-0.068	-0.091	-0.153	-0.411	-0.038	0.479	-0.0434	-0.141	-0.12	0.0346	0.406	-0.281	0.238	0.161	-0.179	0.0426	0.35	0.298	0.165
TAGCCTAGGTCATTCAGGGGACAGTATAGAAAGC	4.83	4.05	1.41	3.39	1.57	3.96	2.88	2.81	0.785	1.62	2.17	3.28	0.412	0.909	1.58	2.58	0.0541	3.72	0.228	4.09
AGAATGAGGTTACCAAAGATCAGCGAAACGCTTG	1.92	6.09	-0.342	3.38	-0.405	3.24	2.63	2.59	0.865	1.64	4.05	3.33	1.77	0.58	0.597	1.32	-0.226	2.13	0.0511	2.08
ATATGTAGGTTATCGGGTCATTAAGTTTGCGCAT	3	2.85	1.77	2.95	1.02	5	7.09	6.08	3.81	5.71	7.51	7.55	2.77	2.29	2.72	4.08	9.55	3.8	1.51	2.62
GTGACTGGGGCAAAGCAGGTTACCATAAGGTTGG	0.845	0.956	0.27	0.924	-0.272	2.5	2.32	2.83	0.397	1.36	4.87	5.02	1.15	0.645	0.994	0.926	-0.0315	1.99	-0.0502	1.14
CCTACTGGGCAAAAGGTCATTGATTCCAATGCTC	4.38	5.09	3.89	4.36	0.466	5.57	10.4	9.29	9.17	9.67	2.57	5.1	-0.086	-0.781	3.07	4.91	1.5	5.73	1.77	4.35
ACTATTAGTTGACTTAGGGCATCCGATACGACGC	-0.0291	0.0994	0.216	-0.154	0.3	-0.203	0.827	0.149	0.353	0.396	0.311	0.614	1.03	0.574	0.0693	0.114	0.228	0.0202	0.624	0.643
CCTACTGCGCCAAGGTCATTGATCAGTCAAAGCA	3.5	3.48	2.13	3.52	0.86	3.75	0.507	1.59	-0.0931	0.819	0.265	0.978	-0.442	-0.653	2.68	3.85	2.48	3.83	1.07	3.51
GCACCAAGGTGAATAGGTCGTTGATGAGTAGGCG	0.712	0.592	-0.472	0.429	-0.835	2.37	1.17	1.62	0.404	0.742	2.07	2.2	-0.106	-0.894	1.01	0.721	-0.261	1.6	-0.487	1.93
CCGACTGGGCCACGAAAGGTCATTGATTCAGTGA	3.33	4.99	3.8	4.13	-0.0773	4.31	3.41	4.06	1.52	3.16	4.66	4.28	-0.928	-1.23	2.39	5.17	0.941	4.89	0.265	3.79
TCTGCTAGGTCAGTTTGTCAGCTAACGAGCTGCC	0.772	0.567	-0.461	0.457	0.977	1.03	-0.179	1.12	1.38	1.4	2.1	2.5	0.124	0.15	-0.156	0.322	-0.604	0.454	-0.407	2.72
TCATATAGGTAAACAGGTTAAAGTCCGTAAGTTA	0.775	1.24	0.749	1.34	0.393	2.69	2.85	3.9	4.25	3.91	4.76	4.3	1.02	1.02	1.31	1.29	0.911	1.79	1.77	0.998
